# Assay results from ChEMBL document CHEMBL3988442, “University of Dundee, Small-Polar-MMV Screening Library” (2021).
# For some assays here: Results with a measured potency or affinity are listed apart.
# Tests used:
# Set-up in all cases: scale not given: direction of the effect not stated beside the values
# [1] = molecular target: Protein translocase subunit SecA (Escherichia coli (strain K12)) (UniProt P10408); assay: Assay to Identify E. coli SecA ATPase Inhibitors; assay type: functional; conditions: 30 µM
# Protein translocase subunit SecA (Escherichia coli (strain K12)), sequence (P10408 whole entry): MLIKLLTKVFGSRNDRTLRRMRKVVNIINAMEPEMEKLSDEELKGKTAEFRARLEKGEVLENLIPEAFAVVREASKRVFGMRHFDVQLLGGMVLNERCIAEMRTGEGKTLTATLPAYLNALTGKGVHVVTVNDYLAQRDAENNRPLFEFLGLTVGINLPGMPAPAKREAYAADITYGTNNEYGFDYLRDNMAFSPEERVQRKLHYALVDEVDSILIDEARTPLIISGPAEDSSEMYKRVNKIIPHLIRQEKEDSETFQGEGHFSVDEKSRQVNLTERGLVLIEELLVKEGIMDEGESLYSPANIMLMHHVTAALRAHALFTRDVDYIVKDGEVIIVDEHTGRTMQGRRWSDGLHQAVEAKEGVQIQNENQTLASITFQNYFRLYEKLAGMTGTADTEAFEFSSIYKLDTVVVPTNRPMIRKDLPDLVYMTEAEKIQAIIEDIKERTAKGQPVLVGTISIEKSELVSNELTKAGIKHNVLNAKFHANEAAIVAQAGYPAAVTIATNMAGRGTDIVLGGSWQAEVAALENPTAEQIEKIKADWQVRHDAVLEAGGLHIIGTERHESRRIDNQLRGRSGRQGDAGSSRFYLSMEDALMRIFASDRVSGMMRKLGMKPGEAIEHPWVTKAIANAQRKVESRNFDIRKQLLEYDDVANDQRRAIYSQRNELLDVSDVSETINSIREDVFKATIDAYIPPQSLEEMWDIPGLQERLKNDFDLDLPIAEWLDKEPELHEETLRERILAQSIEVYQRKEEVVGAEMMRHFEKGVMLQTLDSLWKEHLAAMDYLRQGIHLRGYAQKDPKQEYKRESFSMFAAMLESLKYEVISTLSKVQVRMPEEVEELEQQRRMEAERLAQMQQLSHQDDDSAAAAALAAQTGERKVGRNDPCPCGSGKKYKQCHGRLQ
# [2] = molecular target: T1, Ubiquitin-activating enzyme e1, putative (Leishmania donovani (strain BPK282A1)) (UniProt E9BSI1); assay: Leishmania donovani Ubiquitin Activating Enzyme (LdE1); assay type: functional; conditions: 30 µM
# T1 sequence (whole entry): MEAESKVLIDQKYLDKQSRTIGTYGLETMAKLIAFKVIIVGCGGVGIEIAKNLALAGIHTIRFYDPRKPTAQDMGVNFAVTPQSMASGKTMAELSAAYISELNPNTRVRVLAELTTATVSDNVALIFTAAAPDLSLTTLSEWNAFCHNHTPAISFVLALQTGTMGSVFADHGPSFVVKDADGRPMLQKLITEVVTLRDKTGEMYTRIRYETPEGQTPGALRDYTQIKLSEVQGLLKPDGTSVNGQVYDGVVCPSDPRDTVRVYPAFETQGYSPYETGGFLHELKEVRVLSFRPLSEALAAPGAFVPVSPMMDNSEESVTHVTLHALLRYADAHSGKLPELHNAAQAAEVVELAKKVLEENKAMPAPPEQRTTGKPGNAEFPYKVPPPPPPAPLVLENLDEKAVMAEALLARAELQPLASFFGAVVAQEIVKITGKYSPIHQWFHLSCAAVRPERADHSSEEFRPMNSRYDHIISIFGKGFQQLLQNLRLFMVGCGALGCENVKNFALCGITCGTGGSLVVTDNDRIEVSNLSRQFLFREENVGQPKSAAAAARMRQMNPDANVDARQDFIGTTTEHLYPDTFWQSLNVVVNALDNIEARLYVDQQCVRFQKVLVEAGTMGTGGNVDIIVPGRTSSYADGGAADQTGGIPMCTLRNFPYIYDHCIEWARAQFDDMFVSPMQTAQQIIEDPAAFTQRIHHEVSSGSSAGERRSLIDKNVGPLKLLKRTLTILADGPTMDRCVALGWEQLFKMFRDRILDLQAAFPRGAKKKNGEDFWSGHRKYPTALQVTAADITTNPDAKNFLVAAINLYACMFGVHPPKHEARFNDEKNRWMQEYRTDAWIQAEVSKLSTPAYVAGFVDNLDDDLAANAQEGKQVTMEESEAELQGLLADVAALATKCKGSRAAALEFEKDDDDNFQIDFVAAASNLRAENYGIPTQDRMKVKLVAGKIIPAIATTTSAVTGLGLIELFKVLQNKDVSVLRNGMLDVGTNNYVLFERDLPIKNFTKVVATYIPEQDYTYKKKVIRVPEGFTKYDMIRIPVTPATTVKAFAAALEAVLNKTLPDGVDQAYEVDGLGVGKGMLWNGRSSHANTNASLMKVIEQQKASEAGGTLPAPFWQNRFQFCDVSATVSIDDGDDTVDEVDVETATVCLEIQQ
# [3] = molecular target: T2, Aspartate--tRNA(Asp/Asn) ligase (Mycobacterium tuberculosis (strain ATCC 25618 / H37Rv)) (UniProt P9WFW3); assay: Assay for Asp RNA synthetase-1 from Mycobacterium tuberculosis; assay type: functional; conditions: 30 µM; note: in the data most compounds retested in dose-response had high values
# T2 sequence (whole entry): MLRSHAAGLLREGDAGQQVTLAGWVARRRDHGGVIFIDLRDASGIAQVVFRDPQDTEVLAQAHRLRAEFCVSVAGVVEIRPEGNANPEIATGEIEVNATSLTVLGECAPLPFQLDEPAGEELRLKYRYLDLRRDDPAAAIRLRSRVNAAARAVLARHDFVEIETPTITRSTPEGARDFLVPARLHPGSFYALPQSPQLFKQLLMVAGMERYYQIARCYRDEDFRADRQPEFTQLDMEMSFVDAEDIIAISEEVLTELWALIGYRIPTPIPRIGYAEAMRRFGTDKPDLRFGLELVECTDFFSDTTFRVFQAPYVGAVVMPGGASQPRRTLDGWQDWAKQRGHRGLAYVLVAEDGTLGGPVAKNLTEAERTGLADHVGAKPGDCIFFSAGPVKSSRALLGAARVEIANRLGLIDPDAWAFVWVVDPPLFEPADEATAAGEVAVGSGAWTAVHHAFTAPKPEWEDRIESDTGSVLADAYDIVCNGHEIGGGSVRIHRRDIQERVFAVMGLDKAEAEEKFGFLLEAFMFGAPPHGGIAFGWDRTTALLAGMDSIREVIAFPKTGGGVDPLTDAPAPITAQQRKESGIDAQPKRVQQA
# [4] = molecular target: Sialic acid-binding Ig-like lectin 9 (Homo sapiens) (UniProt Q9Y336); assay: Hs-Siglec9 ALPHAscreen SOP 20170721; conditions: 10 µM
# Sialic acid-binding Ig-like lectin 9 (Homo sapiens), sequence (Q9Y336 whole entry): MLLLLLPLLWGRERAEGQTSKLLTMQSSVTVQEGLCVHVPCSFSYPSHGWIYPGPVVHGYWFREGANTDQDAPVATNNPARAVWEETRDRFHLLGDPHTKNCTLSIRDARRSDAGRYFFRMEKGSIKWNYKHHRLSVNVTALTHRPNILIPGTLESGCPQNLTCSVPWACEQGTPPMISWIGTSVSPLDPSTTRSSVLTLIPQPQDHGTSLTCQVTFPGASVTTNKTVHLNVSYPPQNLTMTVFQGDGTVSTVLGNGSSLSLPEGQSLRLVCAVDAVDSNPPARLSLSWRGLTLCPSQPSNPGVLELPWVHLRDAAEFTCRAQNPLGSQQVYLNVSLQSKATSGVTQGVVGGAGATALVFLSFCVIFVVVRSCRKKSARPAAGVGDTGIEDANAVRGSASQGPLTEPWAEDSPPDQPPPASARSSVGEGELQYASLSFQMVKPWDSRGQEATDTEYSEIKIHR
# Trypanosoma cruzi = assay: Trypanosoma cruzi phosphomannomutase and mannose-1-phosphate guanylyltransferase assay; assay type: functional; conditions: 10 µM
# [5] = molecular target: T3, Arginase-2, mitochondrial (Homo sapiens) (UniProt P78540); assay: in vitro enzyme assay to detect the production of urea directly proportional to the activity of Arginase II; assay type: functional; conditions: 33.3 µM; note: in the data most compounds retested in dose-response had high values
# T3 sequence (whole entry): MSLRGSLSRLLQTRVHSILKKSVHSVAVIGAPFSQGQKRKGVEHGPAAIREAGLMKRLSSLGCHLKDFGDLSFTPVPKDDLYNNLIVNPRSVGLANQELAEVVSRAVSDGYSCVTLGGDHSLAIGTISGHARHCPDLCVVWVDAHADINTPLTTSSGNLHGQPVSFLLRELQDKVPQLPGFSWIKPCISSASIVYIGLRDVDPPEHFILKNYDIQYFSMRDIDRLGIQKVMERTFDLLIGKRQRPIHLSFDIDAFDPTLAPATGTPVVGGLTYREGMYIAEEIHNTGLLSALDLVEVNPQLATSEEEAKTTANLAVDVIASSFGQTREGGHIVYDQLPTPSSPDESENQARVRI
# [6] = molecular target: T4, Proteasome subunit beta (Trypanosoma cruzi) (UniProt O96673); assay: Trypanosoma cruzi proteasome chymotrypsin-like activity (TcProtChymo) assay.; note: in the data most compounds retested in dose-response had high values; assay type: functional; conditions: 9.37 µM
# T4 sequence (whole entry): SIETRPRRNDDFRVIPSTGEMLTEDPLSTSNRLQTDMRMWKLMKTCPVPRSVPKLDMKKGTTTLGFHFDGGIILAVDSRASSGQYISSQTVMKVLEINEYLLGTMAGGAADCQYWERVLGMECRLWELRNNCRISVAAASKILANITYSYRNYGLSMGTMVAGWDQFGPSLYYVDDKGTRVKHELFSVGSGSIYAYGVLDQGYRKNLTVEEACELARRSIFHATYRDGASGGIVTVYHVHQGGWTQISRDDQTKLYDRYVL
# Homo sapiens = species: Homo sapiens; assay: To identify inhibition of the IFN signalling (Jak-Stat) pathway via expression of an eGFP reporter gene under the control of an IFN-stimulated response element (ISRE) containing MxA promoter.; assay type: functional; conditions: 30 µM
# [7] = molecular target: Shiga toxin 2 (Escherichia coli O157:H7) (UniProt P09385+P09386); assay: E. coli 0.157:H7 Shiga Toxin SOP - stx2 screening assay; assay type: functional; conditions: 30 µM
# [8] = molecular target: T5, Tyrosyl-tRNA synthetase, putative (Trypanosoma cruzi (strain CL Brener)) (UniProt Q4DSP6); assay: Trypanosoma cruzi tyrosyl tRNA synthetase (TcYRS) _High Tyrosine SOP; assay type: functional; conditions: 30 µM; note: in the data most compounds retested in dose-response had high values
# T5 sequence (whole entry): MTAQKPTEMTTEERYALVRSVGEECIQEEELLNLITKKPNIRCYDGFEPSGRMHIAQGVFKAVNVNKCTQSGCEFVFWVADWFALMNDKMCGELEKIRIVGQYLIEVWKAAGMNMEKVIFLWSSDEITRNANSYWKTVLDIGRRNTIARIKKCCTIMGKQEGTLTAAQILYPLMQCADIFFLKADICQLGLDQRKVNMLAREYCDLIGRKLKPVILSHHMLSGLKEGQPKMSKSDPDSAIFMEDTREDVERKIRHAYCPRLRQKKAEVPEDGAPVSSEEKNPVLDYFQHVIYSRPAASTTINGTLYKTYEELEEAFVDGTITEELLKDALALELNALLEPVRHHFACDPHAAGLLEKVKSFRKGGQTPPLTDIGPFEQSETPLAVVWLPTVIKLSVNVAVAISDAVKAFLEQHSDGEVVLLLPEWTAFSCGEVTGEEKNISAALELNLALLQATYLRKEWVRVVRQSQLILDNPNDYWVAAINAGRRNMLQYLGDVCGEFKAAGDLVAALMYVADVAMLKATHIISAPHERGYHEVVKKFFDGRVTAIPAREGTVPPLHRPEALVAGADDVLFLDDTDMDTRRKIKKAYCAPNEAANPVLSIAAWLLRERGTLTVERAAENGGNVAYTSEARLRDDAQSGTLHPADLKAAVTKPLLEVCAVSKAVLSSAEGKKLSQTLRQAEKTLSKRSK
# [9] = molecular target: T5, Tyrosyl-tRNA synthetase, putative (Trypanosoma cruzi (strain CL Brener)); assay: Trypanosoma cruzi tyrosyl tRNA synthetase (TcYRS) SOP; assay type: functional; conditions: 30 µM
# [10] = molecular target: Chromo domain-containing protein 1 (Saccharomyces cerevisiae (strain ATCC 204508 / S288c) (Baker's yeast)) (UniProt P32657); assay: ScCHD-1 Enzyme Inhibition Assay; assay type: functional; conditions: 30 µM; note: in the data most compounds retested in dose-response had high values
# Chromo domain-containing protein 1 (Saccharomyces cerevisiae (strain ATCC 204508 / S288c) (Baker's yeast)), sequence (P32657 whole entry, the tested form may be a part): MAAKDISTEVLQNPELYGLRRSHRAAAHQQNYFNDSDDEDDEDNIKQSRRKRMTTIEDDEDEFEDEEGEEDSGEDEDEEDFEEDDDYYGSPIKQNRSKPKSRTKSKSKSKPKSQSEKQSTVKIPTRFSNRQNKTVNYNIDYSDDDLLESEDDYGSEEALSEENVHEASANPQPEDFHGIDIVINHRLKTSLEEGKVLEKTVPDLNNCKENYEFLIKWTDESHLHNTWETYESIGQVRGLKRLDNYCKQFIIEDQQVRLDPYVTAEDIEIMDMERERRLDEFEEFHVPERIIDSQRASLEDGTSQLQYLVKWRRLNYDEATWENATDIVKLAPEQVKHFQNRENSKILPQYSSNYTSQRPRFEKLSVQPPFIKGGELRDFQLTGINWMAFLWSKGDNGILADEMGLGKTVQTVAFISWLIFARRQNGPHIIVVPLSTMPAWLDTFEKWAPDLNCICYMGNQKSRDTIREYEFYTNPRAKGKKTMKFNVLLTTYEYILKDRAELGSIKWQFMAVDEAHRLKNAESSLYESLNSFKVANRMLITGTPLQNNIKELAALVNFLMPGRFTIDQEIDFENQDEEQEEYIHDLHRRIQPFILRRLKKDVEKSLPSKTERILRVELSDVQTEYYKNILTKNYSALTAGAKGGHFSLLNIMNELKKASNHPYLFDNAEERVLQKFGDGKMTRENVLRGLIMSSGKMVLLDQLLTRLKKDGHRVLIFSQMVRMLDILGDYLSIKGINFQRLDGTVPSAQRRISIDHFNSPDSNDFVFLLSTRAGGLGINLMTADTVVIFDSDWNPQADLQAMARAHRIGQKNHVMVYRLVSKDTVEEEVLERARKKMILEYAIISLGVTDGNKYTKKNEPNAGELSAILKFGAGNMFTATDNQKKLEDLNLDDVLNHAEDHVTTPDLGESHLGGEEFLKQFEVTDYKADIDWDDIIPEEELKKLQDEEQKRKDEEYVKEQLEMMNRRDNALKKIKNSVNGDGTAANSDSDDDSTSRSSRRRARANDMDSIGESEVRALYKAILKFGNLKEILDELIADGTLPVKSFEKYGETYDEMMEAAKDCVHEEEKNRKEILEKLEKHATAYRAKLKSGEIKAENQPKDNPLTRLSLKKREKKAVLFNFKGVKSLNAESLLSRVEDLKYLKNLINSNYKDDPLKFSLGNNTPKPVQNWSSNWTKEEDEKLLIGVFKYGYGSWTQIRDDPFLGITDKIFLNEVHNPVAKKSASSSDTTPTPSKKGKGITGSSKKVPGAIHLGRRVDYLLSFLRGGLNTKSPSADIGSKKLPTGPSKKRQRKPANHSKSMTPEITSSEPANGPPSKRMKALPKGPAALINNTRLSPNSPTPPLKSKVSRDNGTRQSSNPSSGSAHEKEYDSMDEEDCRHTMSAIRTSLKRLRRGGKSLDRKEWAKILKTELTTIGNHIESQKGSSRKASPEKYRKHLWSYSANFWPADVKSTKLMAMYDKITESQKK
SMILES,Percent Effect [1] [%],Percent Effect [2] [%],Percent Effect [3] [%],Percent Effect [4] [%],Percent Effect (Trypanosoma cruzi) [%],Percent Effect [5] [%],Percent Effect [6] [%],Percent Effect (Homo sapiens) [%],Percent Effect [7] [%],Percent Effect [8] [%],Percent Effect [9] [%],Percent Effect [10] [%]
COCC(C)NC(=O)c1cn(C(C)(C)C)c2ncccc12 (stereo not given),0.871,14.7,4.78,-9.18,4.93,0.443,18.2,6.95,-13.5,0,10,-22.6
Cc1cccc(CN2C(=O)C[C@H]3[C@@H]2CCN3CC2CC2)n1,-1.8,-22.1,3.32,2.35,0.563,1.83,12.3,-5.79,4.71,12.6,12.5,-5.44
Cc1cc(CN2CC[C@H]3C[C@H](C(=O)N(C)C)O[C@@H]3C2)no1,-4.45,3.9,-0.0763,14.4,5.36,12.6,13.3,-6.77,-6.84,2.63,-5.13,20.4
Fc1cnc(N2CCCC3(CCN(Cc4ccsc4)C3)C2)nc1 (stereo not given),-5.76,3.9,9.59,-1.26,3.02,-5.26,8.56,-2.16,-9.72,6.84,7.69,14.2
CCc1nc(CC(=O)N2CCCC2CN2CCCC2)cs1 (stereo not given),-0.0825,0,-3.69,1.63,-2.01,5.32,11.1,-4.98,-5.61,2.63,2.56,-5.66
COC(=O)c1cccc(C(=O)N2CCCCC2CCn2ccnc2C)c1 (stereo not given),,,0.586,,,,,,,,,
CC(C)(C)OC(=O)NC(C)(C)c1noc(CN2CCCCC2)n1,,,-0.448,,,,,,,,,
O=C(Nc1cccnc1)[C@@H]1C[C@H]2OCC[C@H]2N(Cc2ccsc2)C1,-6.23,9.09,-1.88,6.98,0.487,-0.81,13.7,0.767,-6.35,4.74,10.3,-2.28
CC[C@H]1N(C)CCC[C@]12CCC(=O)N2Cc1ccncc1,-1.96,32.5,0.228,0.456,1.69,-1.83,14.3,16.7,-15.6,7.73,10,-8.84
COc1ccc(C)cc1CC(=O)N1CCN(CC(C)O)CC1 (stereo not given),-3.62,15.6,3.12,6.85,5.6,-5.53,8.07,0.0446,-20.5,4.9,18.8,-7.21
Cc1noc(C)c1CN1CCO[C@H]2CN(CC3CC3)C[C@H]21,-4.84,11.7,-1.48,9.57,4.58,3.24,18.4,2.94,-2.75,8.95,20.5,12.9
